Results on 40 molecules are retold here after PubChem BioAssay (NCATS).

Results filed as inconclusive are left out. Where a call stands in place of a potency, no number is given. Active and inactive are the calls of the source. Calls come from the whole dose curve; as a rule, active = well fitted inhibition curve with a large enough effect; inconclusive = small, poorly fitted or top-dose-only effect; inactive = no such curve, though single readings can be large or run the other way.

For the assay, the target named is Retinaldehyde dehydrogenase 3 (Homo sapiens) (UniProt P47895). The assay is described as follows: qHTS for Inhibitors of the Aldehyde Dehydrogenase Family (ALDH1A3) Primary screen (AID 2061315). The conditions noted are these: ALDH inhibition qHTS; series mostly up to 56 µM. (In general: In qHTS, concentration-response curves come from the screen itself.)
Regarding `Cc1ccc(-c2cc(C(=O)Nc3ccc(C#N)cc3)c3ccccc3n2)cc1C`, the Potency entry is “inactive”.

Turning to `Cn1c2cc(B(O)O)sc2c2cnn(Cc3ccccc3F)c(=O)c21`, the Potency result was “inactive”.

Consider `Cc1cn([C@H]2C[C@H](N[S+](=O)([O-])Cc3cccc(Cl)c3)[C@@H](CO)O2)c(=O)[nH]c1=O`, for which the Potency entry was “inactive”.

Consider `Cc1cc2c(s1)c1cnn(Cc3ccc(C(=O)O)cc3)c(=O)c1n2C`, for which the Potency result was “inactive”.

As for `Cc1cc(NS(=O)(=O)c2ccc(NC(=O)Cc3ccc(Cl)c(F)c3)cc2)no1`, the Potency result is “inactive”.

`Cc1cccc(-c2ccc3ncnc(NCc4cc(C)cs4)c3c2)c1`: the Potency result was “inactive”.

On to `Cc1cc2c(s1)c1cnn(Cc3ccc(F)c(C)c3)c(=O)c1n2C`, for which the Potency result was “inactive”.

As for `O=C(OCC#CCSc1nnc(-c2cccc3ccccc23)o1)c1ccsc1`, the Potency entry is “inactive”.

As to `COc1ccnc(NC(=S)N2CCN(c3ccc4ccccc4n3)CC2)c1`, the Potency result was “inactive”.

As to `Cc1ccc(-c2ccc(=O)n(CC(=O)N(C)[C@H](C)c3ccccc3)n2)cc1`, the Potency result is “inactive”.

With `c1ccc(-c2cnc(Nc3ccc(OCCN4CCCC4)cc3)s2)cc1`, the Potency result was “inactive”.

As to `O=C(Nc1cncnc1)c1cccs1`, the Potency result was “inactive”.

Turning to `CN(Cc1ccco1)c1ncnc2ccc(-c3ccccc3Cl)cc12`, the Potency entry is “inactive”.

For the molecule `CN1CCC(c2cn(C)c3ccc(OS(=O)(=O)c4c(F)cccc4F)cc23)CC1`, the Potency entry is “inactive”.

Regarding `C=C1C(=O)OC2CC3(C)C(CC12)C(C)=CC(O)C3OC(C)=O` (stereo not given), the Potency entry is “inactive”.

Regarding `O=C(O)c1cccc(S(=O)(=O)N2CCN(S(=O)(=O)c3ccc4c(c3)OCCO4)CC2)c1`, the Potency result is “inactive”.

With `COC(=O)c1ccc(-c2c(NC(C)=O)sc3c2CCNC3)cc1`, the Potency result is “inactive”.

As to `Cc1ccc(S(=O)(=O)Nc2cc(F)c(F)cc2C(=O)Nc2nc(-c3ccccc3)cs2)cc1`, the Potency entry was “inactive”.

For the molecule `c1cncc(CNc2ncnc3ccc(-c4cccnc4)cc23)c1`, the Potency result is “inactive”.

`COc1ccccc1-c1ncc(C)c(NCc2ccc(-c3cccnc3)cc2)n1`: the Potency entry was “inactive”.

For the molecule `N=c1c2c(ccn1Cc1ccccc1)Oc1ccc3ccccc3c1C2c1ccccc1` (stereo not given), the Potency result was “inactive”.

`O=C1CCCc2cc(S(=O)(=O)Nc3cnccc3C(=O)Nc3nc(-c4ccccc4)cs3)ccc2N1`: the Potency result is “inactive”.

For `O=C(OCC#CCSc1nnc(-c2ccc(F)cc2)o1)c1ccc(F)cc1`, the Potency result is “inactive”.

As to `CC(NCc1ccc2c(c1)nc(NC(=O)c1ccc(-c3cn[nH]c3)s1)n2CC(C)(C)O)C(C)(C)C` (stereo not given), the Potency result is “inactive”.

As to `CC1=C(C(=O)Nc2ccc(C)cc2)C(c2ccccc2Br)N=C(Nc2nc3ccccc3o2)N1` (stereo not given), the Potency entry is “inactive”.

Regarding `Clc1ccc(CN(CCCNc2ncnc(NCCCc3cnc[nH]3)n2)c2ccc(Br)cn2)cc1Cl`, the Potency entry was “inactive”.

`Cc1cc(NC(=O)Nc2nnc(-c3cccnc3)s2)ccc1Cl`: the Potency result was “inactive”.

Regarding `O=C1CCc2cc(S(=O)(=O)Nc3cccc(F)c3)ccc2N1`, the Potency result is “inactive”.

With `NS(=O)(=O)c1ccc(Nc2nc(-c3ccccc3)cs2)cc1`, the Potency entry is “inactive”.

As to `CC(C)(C)c1ccc(-c2ccc(=O)n(CC(=O)NCCc3ccccc3)n2)cc1`, the Potency entry was “inactive”.

In the case of `O=C1CCc2cc(S(=O)(=O)Nc3cccc(Oc4ccccc4)c3)ccc2N1`, the Potency result is “inactive”.

On to `O=C(OCC#CCSc1nnc(-c2cccc3ccccc23)o1)c1ccc(Cl)cc1`, for which the Potency result is “inactive”.

As to `COc1ccc2c(c1)Oc1nc(-c3ccc(C)s3)nc(SCC(=O)Nc3cccc(C(=O)O)c3)c1C2`, the Potency entry was “inactive”.

`C=CC(C)(C)C12CC3C(=O)N4C(CC5(C(C)(C)C=C)c6ccccc6NC45)C(=O)N3C1Nc1ccccc12` (stereo not given): the Potency entry is “inactive”.

With `Cc1cnc(-c2ccccc2C(C)C)nc1NCc1ccc(-c2nn[nH]n2)cc1`, the Potency result was “inactive”.

`Cc1cc(C)nc(NC(=S)N2CCN(c3cc(Cl)cc(C(F)(F)F)c3)CC2)c1`: the Potency entry was “inactive”.

Take `CC(C)(C)OC(=O)Cc1nnc(-c2cc3ccccc3[nH]2)s1`: the Potency entry is “inactive”.

For the molecule `Cc1ccc(-c2nnc(N3CCC(C(N)=O)CC3)s2)cc1`, the Potency result is “inactive”.

On to `Cc1nc(NCc2ccccc2)c2nc(-c3ccccc3)n(C3CCN(Cc4ccccc4)C3)c2n1` (stereo not given), for which the Potency entry is “inactive”.

Regarding `Cc1cc(C)n2ncc(C(=O)NCc3ccccc3)c2n1`, the Potency entry was “inactive”.
